For 37 molecules, growth results are on record in PubChem BioAssay (NCI).

Compounds without any hit were thinned out: in the full panel of roughly 83,000, 20% have a hit.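 Step 1: grow cells in 96-well plates. Step 2: add test compound at a single concentration. Step 3: incubate 48 h. Step 4: record percent growth.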 Values without a mark were called inactive. The source made the active and inactive calls. The calls were made as follows: active = growth percent below 10; inactive = the rest.

The test deals with MDA-MB-435 melanoma. In words: NCI-60 one-dose screen, 48 h (100 = growth as untreated, 0 = no growth, -100 = all killed). Conditions: 10 µM unless noted.
With `Fc1cc2c(cc1Cl)N(c1ncnc3ccc(-c4ccc5n[nH]nc5c4)cc13)CC2`, the growth was 92.4%.

As to `COc1ccc(-c2noc(C(=O)O)c2-c2cc(OC)c(OC)c(OC)c2)cc1`, the growth was -41.5% (active).

Consider `C=C1C(=O)O[C@H]2[C@H]1CC/C(Cn1cc(-c3ccccc3)nn1)=C\CC[C@@]1(C)O[C@@H]21`, for which the growth is -21.5% (active).

Consider `O=C(NCCCl)Nc1ncccc1OCc1ccccc1`, for which the growth was 97.1%.

Consider `COc1ccc(/C=N/C2=C(C#N)C(c3ccccc3)c3ccc4ccccc4c3O2)cc1` (configuration not stated), for which the growth was -56.3% (active).

Consider `CCOC(=O)c1cc(C)n(-c2ccc(C(=O)O)cc2)c1C`, for which the growth was 107%.

In the case of `COc1cc(NS(=O)(=O)c2ccc(-c3cnc(C4CC4)o3)cc2)ccc1F`, the growth was -21.3% (active).

In the case of `CC(=O)N1N=C(c2ccc(Nc3nc(Nc4ccccc4)nc(Nc4ccccc4)n3)cc2)CC1c1cccc([N+](=O)[O-])c1` (configuration not stated), the growth is 96.1%.

In the case of `COc1cc(C2c3cc(OC(C)=O)c(OC)cc3CC3C(=O)OCC32)ccc1OC(C)=O` (configuration not stated), the growth was 118%.

Consider `O=c1c2cccc3c(N4CCCC4)ccc(c32)c2nc3ccccc3n12`, for which the growth is 103%.

In the case of `CCC(C)(C)C(=O)O[C@H]1C[C@@H](C)C=C2C=C[C@H](C)[C@H](CC[C@@H]3CC(SCCN)CC(=O)O3)[C@H]21` (some centres not stated), the growth was 93.3%.

Turning to `CCN(C)S(=O)(=O)Nc1cccc(Nc2ncnc3cc(NC(=O)CCl)ccc23)c1Cl`, the growth is -5.32% (active).

Turning to `CC(=O)Oc1ccc(C)cc1C`, the growth is 113%.

On to `O=C1NC2(Nc3ccccc31)C(=O)Nc1c(Cl)cc(Cl)cc12` (configuration not stated), for which the growth is 103%.

Take `O=C(Nc1ccc(Oc2cccc(Cl)c2)c(Cl)c1)c1cnccn1`: the growth was -39.7% (active).

`Cc1ccc2c(n1)C(=O)C(Br)=C(CC(C)C)C2=O`: the growth is 104%.

Turning to `Cc1[nH]c(C(=O)Nc2ccc(C(=O)N3CCN(c4cc5c(cc4F)c(=O)c(C(=O)O)cn5C4CC4)CC3)cc2OC(C)C)c(Cl)c1Cl`, the growth was 88.5%.

Consider `COC1=CC(c2ccc[nH]2)=N/C1=C\c1[nH]c(C)c(CC(=O)OCc2ccccc2)c1CCC(=O)OCc1ccccc1`, for which the growth is -49.2% (active).

As for `C=C1C(=O)O[C@H]2[C@H]1CC/C(COC(=O)/C=C\C(=O)NCc1ccc(Cn3c(=O)sn(CCI)c3=O)cc1)=C\CC[C@@]1(C)O[C@@H]21`, the growth is 44.9%.

Consider `CCOC(=O)c1c(C(=O)c2cn(C)c3ccc(Br)cc23)c(-c2cn(C)c3ccc(Br)cc23)n(NC(=O)OC(C)(C)C)c1C`, for which the growth was 96.5% [100 µM].

Take `O=C1/C(=C/c2ccccc2O)CC/C1=C\c1ccccc1O`: the growth was 26.4%.

As to `CCOc1ccccc1Cn1ccnc1CCc1c(Cl)c(O)cc(O)c1C(=O)OC`, the growth is 110%.

Regarding `CCCNc1nc2ccccc2c2c1S(=O)(=O)c1ccc(Cl)cc1C2=O`, the growth is 12.2%.

Regarding `COC1=CC(c2ccc[nH]2)=N/C1=C\c1[nH]c(C)c(C(=O)OC(C)C)c1C`, the growth is -66.2% (active).

For the molecule `COc1ccc(C2=C(Nc3ccc(C(=O)Nc4ccccc4)cc3)C(=O)N(C)C2=O)cc1`, the growth is 106%.

On to `CCCCCOC(=O)c1c(C)[nH]c(/C=C2\N=C(c3ccc[nH]3)C=C2OC)c1C`, for which the growth is -16.9% (active).

Regarding `O=C(Nc1ccc(OS(=O)(=O)c2ccc(F)cc2)cc1)C1CCCCCC1`, the growth is 97.3%.

On to `COc1ccc(Nc2nnc(-c3ccc(OC)c(OC)c3)o2)cc1`, for which the growth was 109%.

As to `CS(=O)(=O)Nc1cc(-c2ccc3ncnc(Nc4ccc5c(cnn5Cc5cccc(F)c5)c4)c3c2)cnc1Cl`, the growth was 8.98% (active).

Consider `O=C(CN1CCCCC1)Nc1nc(-c2cc3ccccc3oc2=O)cs1`, for which the growth is 104%.

`Cc1ccc(Nc2cc(N)nc(N)n2)cc1Cl`: the growth was 98.9%.

Consider `CC/C(=C(/c1ccc(Cl)cc1)c1ccc(OCCN(C)C)cc1)c1ccc(Cl)cc1`, for which the growth was 73.1%.

Take `O=c1c2ccccc2n2cnc3ccc(Cl)c1c32`: the growth is 90.5%.

For the molecule `N#CSc1c[nH]c2cccc(/C=C/C(=O)/C=C(/C=C/c3cccc4[nH]cc(SC#N)c34)OB(F)F)c12`, the growth is -74.7% (active).

For `Cc1cc(C)c2c(c1)N(C)c1ncnc(-n3cnc4cc(C)ccc43)c1CC2C` (configuration not stated), the growth was 8.39% (active).

As for `N=C(N)c1ccc(-c2ccc(-c3ccccc3)o2)cc1`, the growth is -91.2% (active).

Turning to `COC(=O)c1c(C)nc(C)c2c1C(=O)C(Br)=C(NCc1ccccc1)C2=O`, the growth is -76.5% (active).
